# The supplement of paper PMC7556523
# Tests used:
# [1] = system: Sporothrix brasiliensis CBS 133006; assay: growth inhibition relative to untreated control; higher = more growth inhibition (more antifungal activity), active = 80 or more; extreme values may be limits of the assay; settings: 1 µM; 48 h
# Outline: (§1)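 Yeast-form cells of the reference isolates (grown 7 days in brain heart infusion broth with 2% glucose at 36°C) were exposed at 1 x 10^5 CFU/ml to library compounds at a final 1 μM for 48 h at 35°C in 5% CO2. Growth was checked by visual inspection under an inverted light microscope and quantified by spectrophotometric readings. The value is percent growth inhibition relative to untreated control. Runs were in quadruplicate.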
# [2] = system: Sporothrix schenckii ATCC 32286; assay: as above; settings: 1 µM; 48 h
# Outline: as §1
SMILES,growth inhibition [1],growth inhibition [2]
COc1ccc(-c2nnc3ccc(-c4cccc(C(C)C)c4)cn23)cc1OC,17% (inactive),16.8% (inactive)
COc1ccc(Cl)cc1NC(=O)CN(C)C(=O)c1cnn(-c2ccccc2)n1,14.5% (inactive),15.2% (inactive)
Nc1nc(N)c2c3c(sc2n1)CN(Cc1ccccc1)CC3,21.5% (inactive),11% (inactive)
Nc1ncnc2c1ncn2[C@@H]1O[C@H](COS(=O)(=O)NC(=O)c2ccccc2O)[C@@H](O)[C@H]1O,5.25% (inactive),9% (inactive)
CC(=O)NC[C@@H]1CN(c2ccc(N3CCOCC3)c(F)c2)C(=O)O1,1.75% (inactive),12.5% (inactive)
CNCCC(Oc1ccc(C(F)(F)F)cc1)c1ccccc1 (stereo unspecified),7.75% (inactive),2% (inactive)
CCN(CC)S(=O)(=O)c1ccc(C(=O)Nc2cc(C)nn2-c2nc(C)c(C)c(=O)[nH]2)cc1,1.25% (inactive),0% (inactive)
CC(C)(C)c1cc(C(=O)N2CCN(c3nccnc3C#N)CC2)n(Cc2ccccc2)n1,25.8% (inactive),15.8% (inactive)
c1ccc(Oc2ccc(-c3cc(CN4CCOCC4)[nH]n3)cc2)cc1,2.25% (inactive),5.75% (inactive)
Cc1nn(C(=O)Nc2cccc(C(F)(F)F)c2)c(C)c1Sc1ncccn1,28.2% (inactive),15.2% (inactive)
CC(=O)OCC1OC([S-])C(OC(C)=O)C(OC(C)=O)C1OC(C)=O.CCP(CC)CC.[Au+] (stereo unspecified),25.5% (inactive),55% (inactive)
O=C(Nc1ccc(C(F)(F)F)c(C(F)(F)F)c1)c1cc(Cl)ccc1O,92.5% (active),62% (inactive)
CCn1cnc2c(Nc3cc(F)cc(F)c3)nc(C#N)nc21,13% (inactive),3.75% (inactive)
CCCCc1ccc(NC(=O)Nc2ccc(O[C@H]3CCCC[C@@H]3N(C)c3ccccc3)c(F)c2)cc1,0% (inactive),4.25% (inactive)
CNC(=O)c1cc(S(=O)(=O)N2CCN(c3ccccn3)CC2)cs1,0% (inactive),18.2% (inactive)
CCOC(=O)c1cc(-c2csc(Nc3c(C)cc(C)cc3C)n2)on1,10.5% (inactive),3.75% (inactive)
O=C(c1cc2ccccc2o1)N1CCN(Cc2ccc3c(c2)OCO3)CC1,12.8% (inactive),7.25% (inactive)

SMILES,growth inhibition [1],growth inhibition [2]
O=C1[C@@H](Oc2ccccc2)[C@@H](c2ccc(Cl)cc2)N1CCn1cnc2c(NCc3ccccc3)ncnc21,14% (inactive),17.8% (inactive)
Nc1nc2cc(-c3cncc(Oc4ccc(F)cc4)c3)ccc2[nH]1,8.5% (inactive),18.5% (inactive)
CC(C)/N=c1\cc2n(-c3ccc(Cl)cc3)c3ccccc3nc-2cc1Nc1ccc(Cl)cc1,7.25% (inactive),12.2% (inactive)
Cc1cc(C)cc(COc2ccc3c(C)c(CCC(=O)O)c(=O)oc3c2C)c1,3.75% (inactive),1.5% (inactive)
CCOc1ccc(-c2nc(NC(=O)CS(=O)(=O)c3ccccc3)sc2C)cc1,5.25% (inactive),0.5% (inactive)
CC(=O)NCC1CN(c2ccc(-c3ccc(CO)cc3)c(F)c2)C(=O)O1 (stereo unspecified),4% (inactive),13.2% (inactive)
CCOC(=O)NC(=O)c1ccsc1NC(=O)c1nc2ccccc2s1,32.8% (inactive),2.25% (inactive)
O=C(NCc1ccoc1)N1CCN(Cc2ccc3c(c2)OCO3)CC1,7.5% (inactive),6.25% (inactive)
CS(=O)(=O)c1cccc(-c2cnc3[nH]cc(-c4ccc(CCC(=O)O)cc4)c3c2)c1,4.25% (inactive),0% (inactive)
O=C(NC1CC1)c1ccc(N2CCC(Cc3ccccc3)CC2)nc1,6.5% (inactive),19.8% (inactive)
O=S(=O)(c1ccc(Cl)cc1)N1CCN(C(=S)NCc2ccco2)CC1,0% (inactive),12% (inactive)
CCc1ccc(S(=O)(=O)Nc2cc(CN3CCN(CCC(C)C)CC3)ccc2C)cc1,1.75% (inactive),21.2% (inactive)
NC(CC(=O)c1ccc(Cl)cc1Cl)C(Cl)(Cl)Cl (stereo unspecified),9.25% (inactive),14% (inactive)
Cc1nn(C)cc1C(C)Nc1nncc(-c2ccc(C(F)(F)F)cc2)n1 (stereo unspecified),16% (inactive),4.75% (inactive)
O=C(Nc1nnc(S)s1)c1cc(Br)ccc1Cl,6.75% (inactive),4% (inactive)
COc1ccc(CCN2CCC(NCc3cccc(N(C)C)c3)CC2)cc1,29% (inactive),9.75% (inactive)
